In PubChem BioAssay (NCATS):
Inconclusive results are not listed. Where a call stands in place of a potency, no number is given. Activity calls are given as the source filed them. Calls follow the shape of the dose curve; as a rule, active = well fitted cell-killing curve with a large enough effect; inconclusive = small, poorly fitted or top-dose-only effect; inactive = flat fitted curve, though single readings scatter.
Potency is read from the fitted curve at half-maximal effect.

Assay: Cell Viability - LYMP2-014 (AID 983); also: nearly all actives have a fitted effect of over 50% in size
Conditions: LYMP2-014 lymphoblastoid cells, viability qHTS; series mostly up to 92.2 µM
Excerpt: NIH Chemical Genomics Center [NCGC]
NIH Molecular Libraries Screening Centers Network [MLSCN]
National Institutes of Environmental Health Sciences [NIEHS]
National Toxicology Program [NTP]
We have developed a 1536-well cell-based assay for quantitative high throughput screening (qHTS) against a number of cell lines to determine in vitro cytotoxicity of small molecules. This particular assay uses a human lymphoblastoid cell line (LYMP2-014) purchased from Coriell Institute for Medical Research.
NCGC Assay Protocol Summary:
The CellTiter-Glo luminescent cell viability assay (Promega) is a homogeneous method to measure the number of viable cells in culture. The end point readout of this assay is based on quantitation of intracellular ATP, an indicator of metabolic activity, using the luciferase reaction. Luciferase catalyzes the oxidation of beetle Luciferin to oxyluciferin and light in the presence of ATP. The luminescent signal is proportional to amount of ATP present.
Using the CellTiter-Glo luminescent cell viability assay, the amount of cellular ATP was measured in the lymphoblastoid cell line with complete culture medium following compound treatment for 24 hours. The assay was performed in opaque white Kalypsys 1536-well plates. In the screen, tetraoctylammonium bromide was used as positive control. Library compounds were measured for their ability to cause acute toxicity in the cell line, as reflected by a decrease in intracellular ATP levels, in a concentration-dependent manner. […] AC50 values were determined from concentration-response data modeled with the standard Hill equation.
qHTS protocol for CellTiter Glo lymphoblastoid cellular assay
[Step] [Parameter] [Value] [Description]
1. Reagent; 5 uL; 2500 lymphoblastoid cells/well
2. Time; 5 hr; 37 C incubation
4. Controls; 23 nL; Tetraoctylammonium bromide 6.4pM to 92 uM
5. Time; 24 hr; 37 C incubation
6. Reagent; 5 uL; CellTiter Glo reagent
7. Time; 30 min; Room Temperature
8. Detection; Luminescence; Viewlux plate reader
Keywords: cell viability, cytotoxicity, lymphoblastoid cell line, luminescence, NTPHTS, NTPHTS_NCGC, NIEHS, DSSTox, MLSMR, MLSCN, NIH Roadmap, qHTS, NCGC
In the case of `CC(C)(C)OOC(C)(C)C`, the Potency is reported as “inactive”. For `COc1ccc(N)cc1`, the Potency was “inactive”. In the case of `O=S1OCC2C(CO1)C1(Cl)C(Cl)=C(Cl)C2(Cl)C1(Cl)Cl` (stereo not given), the Potency is reported as “inactive”. For `c1nc[nH]n1`, the Potency was “inactive”. For `C=CC(=C)C`, the Potency was “inactive”. With `Clc1nc(Cl)nc(Cl)n1` the Potency was “inactive”. In the case of `Cc1ccc([N+](=O)[O-])cc1C`, the Potency is reported as “inactive”. For `CCCCOC(=O)c1ccccc1C(=O)OCCCC`, the Potency was “inactive”. In the case of `Nc1ccc(Br)cc1`, the Potency is reported as “inactive”. With `C=C(C)C(=O)OCC1CO1` (stereo not given) the Potency was “inactive”. In the case of `Clc1nc(Cl)nc(Nc2ccccc2Cl)n1`, the Potency is reported as “inactive”. In the case of `O=C=NC1CCCCC1`, the Potency is reported as “inactive”. With `C=C(Cl)Cl` the Potency was “inactive”. For `c1ccc2c(c1)CCCC2`, the Potency was “inactive”. With `Brc1ccccc1` the Potency was “inactive”. In the case of `O=NN(CCO)CCO`, the Potency is reported as “inactive”. In the case of `C=CCc1ccc(OC)cc1`, the Potency is reported as “inactive”. In the case of `OCC1CO1` (stereo not given), the Potency is reported as “inactive”. For `CC(=O)[O-].CC(=O)[O-].O.O.O.[Pb+2]`, the Potency was “inactive”. For `Cc1ccc(O)c(C)c1`, the Potency was “inactive”. With `Clc1ccc2ccccc2c1` the Potency was “inactive”. For `Clc1cccc(C(Cl)(Cl)Cl)n1`, the Potency was “inactive”. With `COC1=CC(=O)O[C@@H](/C=C/c2ccc3c(c2)OCO3)C1` the Potency was “inactive”. For `CCCSC(=O)Cl`, the Potency was “inactive”. For `CCCOC(=O)c1ccccc1C(=O)OCCC`, the Potency was “inactive”. With `COC1=CC(=O)OC(CCc2ccccc2)C1` (stereo not given) the Potency was “inactive”. In the case of `C/C=C/c1ccc2c(c1)OCO2`, the Potency is reported as “inactive”. In the case of `O=C1C(Cl)=C(Cl)C(=O)C(Cl)=C1Cl`, the Potency is reported as 20 µM (active). For `C=CC(C)=O`, the Potency was “inactive”. In the case of `C[C@]12CC[C@H]3[C@@H](CCC4=CC(=O)CC[C@@]43C)[C@@H]1CC[C@@H]2O`, the Potency is reported as “inactive”. In the case of `Cc1cccc([N+](=O)[O-])c1`, the Potency is reported as “inactive”. For `O=[N+]([O-])c1cccc2ccccc12`, the Potency was “inactive”. In the case of `CC(O)CCl` (stereo not given), the Potency is reported as “inactive”. For `COc1ccc(C=O)cc1OC`, the Potency was “inactive”. With `O=C(Cl)C(Cl)(Cl)Cl` the Potency was “inactive”. In the case of `c1ccc(OP(Oc2ccccc2)Oc2ccccc2)cc1`, the Potency is reported as “inactive”. For `CCNc1nc(Cl)nc(NC(C)C)n1`, the Potency was “inactive”. In the case of `c1ccc(-c2ccccc2)cc1`, the Potency is reported as “inactive”. With `C=CC(=O)OCC` the Potency was “inactive”. For `C=C(C)C#N`, the Potency was “inactive”.
